High-throughput results (PubChem BioAssay)
A selection: hits, their analogues and other compounds. The true share with any hit is near 21%.
CHX counter: Cycloheximide Counterscreen for Small Molecule Inhibitors of Shiga Toxin | max response, % | AID 2314, 2010 | actives 12% (n = 300,000) | cell reporter, cycloheximide protein synthesis inhibition counterscreen; in the data active = max response mostly above about 13%, no sharp cut-off; inactive = mostly below about 14%; note: read at 38.3 µM for the half of the compounds with a filed dose
FBPA Giardia inh: qHTS Assay for Inhibitors of Fructose-1,6-bisphosphate Aldolase from Giardia Lamblia. A8B2U2. purified Giardia FBPA. Potency, µM (highest dose often 59.6 µM), most hits filed as inhibitors. actives 0.71% (n = 290,000). AID 2451, 2010; note: nearly all actives have a fitted effect of over 55% in size
Target sequence (A8B2U2 whole entry, looked up): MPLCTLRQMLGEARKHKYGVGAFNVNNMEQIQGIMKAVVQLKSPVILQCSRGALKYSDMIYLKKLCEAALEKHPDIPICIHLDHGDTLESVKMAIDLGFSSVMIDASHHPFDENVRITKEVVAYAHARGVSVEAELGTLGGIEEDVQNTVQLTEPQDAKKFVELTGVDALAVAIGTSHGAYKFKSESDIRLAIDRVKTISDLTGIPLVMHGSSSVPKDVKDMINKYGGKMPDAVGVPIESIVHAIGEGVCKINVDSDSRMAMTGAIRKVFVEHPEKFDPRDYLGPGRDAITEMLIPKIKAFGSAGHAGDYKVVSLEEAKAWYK
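40 nM FBPA preincubated 10 min at RT with compound (up to 57.5 uM final), then substrate plus GAPDH/TPI/NAD/arsenate coupling and diaphorase/resazurin added. Fluorescence read after 20 min at RT, 525/598 nm.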
Pf growth 48h: Primary qHTS for delayed death inhibitors of the malarial parasite plastid, 48 hour incubation; Potency, µM (top dose mostly 28.7 µM), actives largely listed as inhibitors; P. falciparum luciferase growth in erythrocytes, 48 h; AID 504832, 2011; actives 5.9% (n = 310,000)
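In quantitative HTS format, infected erythrocytes bearing luciferase-reporter parasites were treated for a single generation at 37 C. Luminescence after adding detection reagent served as the growth measure.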
Shiga inhibitor: A qHTS for Small Molecule Inhibitors of Shiga Toxin. Vero cells, Shiga toxin protein synthesis inhibition reporter. inhibition, % at 38.7 µM. actives 9.2% (n = 290,000); in the data active = inhibition mostly above about 28%, no sharp cut-off; inactive = mostly below about 43%
Pf growth 96h: Primary qHTS for delayed death inhibitors of the malarial parasite plastid, 96 hour incubation; actives 6.9% (n = 320,000); Potency, µM (doses to about 28.7 µM), usual class: inhibitors; P. falciparum luciferase reporter growth, 96 h
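Cell-based qHTS: luciferase-tagged P. falciparum in erythrocytes (2% hematocrit, 0.05% parasitemia final) incubated with compounds for 96 hours, 37 C, 5% CO2; luciferase detection reagent then added and luminescence measured.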
NS1 function inh: qHTS Assay for Inhibitors of Influenza NS1 Protein Function | Potency, µM (top dose mostly 46.1 µM) | actives 0.4% (n = 270,000); calls by dose curve; note: actives are rising curves; nearly all actives have a fitted effect of over 50% in size
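In this qHTS, NS1 from influenza A is expressed in budding yeast, where it slows growth. Cells are switched from glucose to 2% galactose medium (pH 6.0, -URA), treated with compound, and growth recovery is read at OD600.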
Numbers stand for hits; i = inactive; ? = inconclusive; nt = no result given; [ ] = dose if it differs, or a comment. Unless noted, calls come from the whole dose curve; as a rule, active = well fitted curve in the direction sought with a large enough effect; inconclusive = small, poorly fitted or top-dose-only effect, or another doubt; inactive = no such curve, though single readings can be large; an effect the other way counts as inactive or inconclusive.

SMILES | CHX counter | FBPA Giardia inh | Pf growth 48h | Shiga inhibitor | Pf growth 96h | NS1 function inh
COc1ccc(C2=Nn3c(nnc3-c3cc(OC)cc(OC)c3)SC2)cc1 | i | i | nt | i | nt | nt
COC(=O)C(C(C)=O)C(NC(=O)OC(C)(C)C)c1ccccc1 (stereo unspecified) | nt | i | nt | nt | nt | nt
Cc1cc(C)cc(NC(=O)CSc2nnc(-c3cc(C)[nH]n3)n2N)c1 | i | nt | ? | i | ? | i
CC1CCCCC12NC(=O)N(CC(=O)OCC(=O)c1ccc(OC(F)F)cc1OC(F)F)C2=O (stereo unspecified) | i | nt | i | i | i | i
Cc1ncoc1C(=O)NC1CC(C)(C)Cc2c1cnn2-c1ccc(F)cc1 (stereo unspecified) | i | nt | i | i | i | i
c1ccc2c(c1)OCCOCCOCCOCCO2 | i | i | nt | i | nt | nt
CCOc1ccccc1CNC(=O)Cn1ccc2cc(S(=O)(=O)N3CCC(C)CC3)ccc21 | i | i | ? | i | i | ?
COc1cc(CN2CCCC(C(=O)c3sccc3C)C2)cc(OC)c1O (stereo unspecified) | i | ? | i | i | ? | i
O=C(CN1CCN(S(=O)(=O)/C=C/c2ccccc2)CC1)NCC(F)(F)F | i | i | i | i | ? | i
Cc1cccc(C)c1OCC(=O)Nc1ccccc1N1CCCCC1 | i | nt | 11.7µM | i | ? | i
Cc1cc(CNC(=O)Nc2ccc3c(c2)OCO3)nn1C | 27 | i | i | 61 | nt | i
Cc1ccc(NC(=O)CCNS(=O)(=O)c2ccc3c(c2)CCC(=O)N3)c(Br)c1 | i | i | i | i | i | i
COc1ccccc1N/C=C(\C#N)c1nc2ccccc2[nH]1 | i | i | ? | i | i | i
CCOc1ccccc1N1CCN(C(=O)c2ccc(S(=O)(=O)Nc3ccccc3)cc2)CC1 | nt | nt | ? | nt | 9.3µM | nt
CCOc1ccc(OCCC(=O)N(CC)CC(=O)NCc2ccc(Cl)cc2)cc1 | nt | nt | i | nt | i | nt
CCOC(=O)c1cc(NC(=O)c2ccccc2)c(=O)oc1C(F)(F)F | 27.4 | i | ? | i | i | nt
O=C(OCN1C(=O)c2ccccc2C1=O)c1cccnc1SC(F)F | i | i | i | i | i | i
Cc1ccccc1CN1C(=O)C(C)S/C1=N/N=C/c1ccco1 (stereo unspecified) | i | i | ? | i | i | i
CCCCNC(=O)c1sc2ncnc(N3CCc4ccccc4C3)c2c1C | i | i | ? | i | 14.7µM | i
COc1ccc(CCNCc2cccn2C)cc1 | i | ? | i | i | 1.5µM | i
COc1cccc(C(=O)C2CCCN(Cc3cccc(-n4nc(C)cc4C)c3)C2)c1 (stereo unspecified) | i | i | ? | i | ? | i
O=C(c1ccccc1)N1CCCC(c2ccc(Cl)cc2)=N1 | i | i | 15µM | i | 9.3µM | i
COc1ccc(Cn2c(C)c(C)c(C#N)c2NC(=O)Nc2cccc(Cl)c2)cc1 | i | i | i | i | i | i
COc1cc2c(cc1OC)C(C(=O)Nc1ccc3c(c1)OCCO3)C(c1cccnc1)N(C)C2=O (stereo unspecified) | i | i | 7.38µM | i | ? | i
Cc1ccc(-c2csc3ncnc(N4CCN(Cc5ccccc5)CC4)c23)cc1 | i | i | ? | i | ? | i
SMILES | CHX counter | FBPA Giardia inh | Pf growth 48h | Shiga inhibitor | Pf growth 96h | NS1 function inh
Cc1ccc(NC(=O)C2CCCN(S(=O)(=O)c3ccc4[nH]c(=O)ccc4c3)C2)c(C)c1 (stereo unspecified) | i | i | i | i | ? | i
Cc1cccc(CSc2nc3c(cc2C#N)CN(C)CC3)c1 | i | i | 10.4µM | i | 7.38µM | i
C/C=C/c1ccc(OCCCn2cncn2)c(OC)c1 | 11 | i | i | i | i | i
CC(C)(C)n1cnc2cc(NCc3ccc(Br)cc3)ccc21 | 46.9 | i | i | 116.9 | i | i
Cc1ccc(S(=O)(=O)c2c(N)n(CCCO)c3nc4ccccc4nc23)cc1 | i | i | nt | i | ? | i
CCOc1ccc(N(CC(=O)Nc2ccc(C)cc2C)S(C)(=O)=O)cc1 | i | i | ? | i | i | i
Cc1ccc(NS(=O)(=O)c2ccc3c(c2)CC(=O)N3)cc1F | nt | nt | ? | nt | i | nt
COc1cccc(C2=N/C(=C\N(C)C)C(=O)O2)c1 | 34 | i | i | i | ? | i
O=C(N/N=C/c1ccccn1)C1CC1 | i | i | nt | i | i | i
Cc1cc2nc(-c3cc(N4CCOCC4)ccc3[N+](=O)[O-])ccn2n1 | i | i | i | i | i | nt
NC1=NC(=Nc2ccc(Br)cc2)c2ccccc21 | 26 | i | i | 62 | i | i
Cc1ccc(NC(=O)CCS(=O)(=O)c2cc3[nH]c(=O)c(=O)[nH]c3cc2C)cc1 | i | i | i | i | 4.15µM | i
COc1cccc([C@@H]2Oc3ccc(OC)cc3C(=O)[C@H]2OC(=O)NCCc2ccc(OC)c(OC)c2)c1 | nt | i | nt | nt | nt | nt
CCOc1ccc(Br)cc1CNCc1cccnc1 | i | i | i | i | ? | i
N#Cc1cc2c(nc1SCc1ccncc1)CCC2 | 42.6 | i | i | 102.4 | i | i
COc1ccccc1N(CC(=O)NC1CCCC1)C(=O)c1cnn(C(C)C)c1 | 28 | i | i | 56 | i | i
O=C(CNC(=O)c1ccco1)NCC(=O)OCc1cccc(C(=O)Oc2ccccc2)c1 | 12.9 | i | i | 41.8 | nt | i
Cn1c(SCC(=O)N2c3ccccc3Sc3ccc(Cl)cc32)nnc1-c1ccco1 | i | i | 9.28µM | i | 1.47µM | i
CCOC(=O)c1sc2nc(C)nc(NCc3ccc(F)cc3)c2c1C | i | i | ? | i | ? | i
CCOC(=O)c1cnc(SC2CCc3ccccc3C2=O)nc1N (stereo unspecified) | 33.0 | ? | i | 70.9 | i | i
CCOc1ccc(/C=N/n2cc(-c3ccccc3)[nH]c2=S)cc1 | 18.6 | i | ? | i | ? | i
CCC(C)NC(=O)CSC1=Nc2ccccc2C2=NC(CC(=O)NCc3ccc(F)cc3)C(=O)N12 (stereo unspecified) | i | i | 13.1µM | i | ? | i
N#CC1(NC(=O)CN2c3cccc4cccc(c34)S2(=O)=O)CCCCC1 | nt | nt | i | nt | ? | nt
Cc1ccc(C)c(N(C(=O)Cn2nnc(-c3cccs3)n2)C(C(=O)NC2CCCC2)c2ccncc2)c1 (stereo unspecified) | i | i | 4.7µM | i | ? | i
